Hits are enriched below; roughly 2.7% of the tested compounds scored in any of these assays.
NadD block – blocks S. aureus nicotinate mononucleotide adenylyltransferase; 0.78% of 360,000 active; inhibition, % at 20 µM; purified NadD enzyme, colorimetric absorbance read-out; AID 602399; in the data active means inhibition above about 26%
MsrA act – activates bovine MsrA enzyme | purified bovine MsrA, absorbance read-out | activation, % at 10.6 µM | 0.3% of 360,000 active; in the data active means activation above about 7.5%;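 further: 0% = vehicle and 100% = reference activator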
rCAG RNA binder – binds r(CAG) RNA repeats. r(CAG) RNA repeat, TO-PRO-1 dye displacement fluorescence. inhibition, % at 3 µM. 1.3% of 370,000 active;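 active means inhibition above the plate cutoff, the mean of all test compounds on that plate plus 3 SD, cut at about 35% in these data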;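 further: 0% = DMSO alone and 100% = 100 µM mitoxantrone as full dye displacement; higher means more dye released from RNA so lower well fluorescence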
MsrA inhibitor – inhibitors of bovine MsrA | purified bovine MsrA, absorbance read-out | 0.75% of 360,000 active | inhibition, % at 15.5 µM; in the data active means inhibition above about 4.5%;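 further: 0% = vehicle wells with enzyme and 100% = reference inhibitor wells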
rCAG bind conf – r(CAG) RNA repeat binding, confirmation. TO-PRO-1 dye displacement fluorescence. inhibition, % at 3 µM. shares compounds with rCAG RNA binder. 70% of 4,300 active;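 active means inhibition above a per-plate cutoff, the mean inhibition of sample wells plus 3 SD, cut at about 35% in these data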;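 further: loss of TO-PRO-1 fluorescence as compound displaces dye from 1x1 AA loop RNA; 0% = DMSO only wells and 100% = 100 µM mitoxantrone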
dCAG dye counter – disrupts DNA CAG TO-PRO-1 complex, flagging rCAG hits | shares compounds with rCAG RNA binder | d(CAG) DNA oligo TO-PRO-1 dye displacement, fluorescence | inhibition, % at 3 µM | 94% of 4,300 active | AID 652068;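 active means inhibition above its plate's cutoff, the mean test-well inhibition plus 3 SD, cut at about 4.8% in these data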;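 further: 0% = DNA dye mix with DMSO and 100% = 100 µM mitoxantrone; hits displace the dye from DNA and so lower well fluorescence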
DNA CAG DR – DNA CAG dye complex inhibition, dose response counter-screen; DNA CAG/GTC duplex TO-PRO-1 dye displacement fluorescence; AID 686960; shares compounds with rCAG RNA binder; 20% of 250 active; IC50, µM; in the data active means IC50 below about 10 µM
Active calls of the source: *; i = inactive; x = no result given.

SMILES	NadD block	MsrA act	rCAG RNA binder	MsrA inhibitor	rCAG bind conf	dCAG dye counter	others
O=C(Nc1ccccc1)c1cc(C2CCCCN2S(=O)(=O)Cc2cccc(C(F)(F)F)c2)on1 (stereo unspecified)	-5.7	4.5	5.4	1.5	x	x
COc1ccccc1N1CCN(C(=O)Cc2c(C(=O)O)[nH]c3ccc(Cl)cc23)CC1	15.7	-0.9	38.8*	0.5	41.9*	11.4*
COc1ccc(/C(=N\Nc2ccccc2C(=O)O)c2ccccc2)cc1	-0.4	-5.8	49.9*	0.9	42.6*	11.8*
COc1ccc(N(C)S(=O)(=O)c2ccc(Cl)c(C(=O)NNC(=O)c3ccccc3O)c2)cc1	8.5	-2.2	40.0*	0.2	30.1	10.4*
COc1ccc(C2Nc3ccccc3C(=O)N2Cc2ccco2)cc1COc1ccc([N+](=O)[O-])cc1 (stereo unspecified)	8.5	-7.0	10.7	2.9	x	x
Cc1cccc(C)c1-n1c(SCC(=O)Nc2ccc(C(=O)O)cc2)nnc1-c1cccc(S(=O)(=O)N(C)C)c1	1.9	-0.4	38.0*	-1.4	29.4	3.6
O=C(O)CCn1cc(/C=C/C(=O)c2ccc(Cl)cc2)c(-c2ccc(Br)cc2)n1	-0.9	-5.8	58.9*	2.7	84.1*	49.2*
CCC(CC)c1nnc(NC(=O)c2cc(C(=O)OC)cc([N+](=O)[O-])c2)s1	3.8	-8.9	16.7	1.8	x	x
CCCCOc1ccc(C(=O)NC2CCCCN(CC)C2=O)cc1 (stereo unspecified)	x	x	-3.2	x	x	x
O=S(c1cc(Cl)cc(Cl)c1O)c1cc(Cl)cc(Cl)c1O	9.0	-5.1	40.4*	0.5	44.2*	10.8*	DNA CAG DR=9.37*
CCOC(=O)CC(NC(=O)C1c2ccccc2Oc2ccccc21)c1ccccc1Cl (stereo unspecified)	-7.0	-1.2	1.7	0.2	x	x
Cc1ccc(C(=O)NNC(=O)c2ccc(S(=O)(=O)N3CCCCC3)cc2)cc1	-2.5	-7.7	5.3	0.2	x	x
COc1ccccc1N1CCN(C(=O)c2ccc3nc(-c4ccco4)c(-c4ccco4)nc3c2)CC1	25.9	-0.6	6.4	0.6	x	x
CCOc1ccc2nc(NC(=O)CSc3cn[nH]n3)sc2c1	2.9	-1.4	3.6	-0.9	x	x
O=C(/C=C/c1ccccc1)NC(=O)c1ccccc1O	-8.9	-3.6	4.6	0.7	x	x
O=C(CCc1ccccc1)N[C@H]1[C@H](OC(=O)c2cnccn2)CCC[C@@]12C(=O)N(Cc1ccccc1)c1ccccc12	x	x	1.6	x	x	x
O=C(COc1ccccc1/C=C\c1[nH]c(=O)[nH]c(=O)c1[N+](=O)[O-])Nc1ccccc1	1.1	-9.7	68.3*	3.4	43.0*	14.2*
COc1ccccc1OCc1nnc(SCC(=O)Nc2nnc(C3CC3)s2)n1C	-1.1	-1.9	0.9	-0.5	x	x
FC(F)(F)C1=Nc2cccc3cccc(c23)N1	72.2*	-5.1	94.4*	1.1	47.4*	37.7*
O=C(c1cn(-c2ccccc2)nc1-c1cccc([N+](=O)[O-])c1)N1CCCCC1	-5.1	-1.5	-3.7	0.3	x	x
CC(=O)Nc1ccc(C(=O)N/C(=C/c2ccccc2)C(=O)N2CCCCC2)cc1	-2.3	1.3	-4.2	1.1	x	x
O=C(O)c1ccc(N=Nc2c(O)[nH]c3ccc(Br)cc23)cc1	0.7	-2.5	2.4	-0.4	x	x
Oc1ccc(Br)cc1CNc1cccc2cccnc12	10.2	-1.0	9.3	-1.4	x	x
O=C(O)c1cccc(-c2ccc(/C=N/Nc3ccc([N+](=O)[O-])cc3)o2)c1	-4.4	-3.7	58.6*	1.4	48.6*	15.3*
COc1ccc(C)cc1S(=O)(=O)NNc1nc(C)cc(C)n1	-3.4	-4.0	2.1	-0.3	x	x
O=C(O)c1ccc(N/N=C/c2ccc(-c3ccc(Cl)cc3Cl)o2)cc1	11.6	-4.2	92.2*	-0.9	84.0*	51.0*
CC(NC(=O)COC(=O)c1cc(NS(=O)(=O)c2ccc(Cl)c([N+](=O)[O-])c2)ccc1O)C1CC2CCC1C2 (stereo unspecified)	25.4	-2.6	44.1*	0.4	58.1*	21.5*
CCN(CCn1cccn1)C(=O)c1ccc(OC2CCN(C(=O)CCOC)CC2)cc1	-0.1	-1.6	-3.0	1.6	x	x
CC(=O)Nc1cccc(C(=O)NNC(=O)c2n[nH]c(=O)c3ccccc23)c1	3.9	-1.5	3.7	-0.7	x	x
